Laboratory results from PubChem BioAssay (Tox21).
A number with no mark means an inactive call. Results filed as inconclusive are left out. A call without a number means that no potency is given here. Active and inactive are the calls of the source. Unless noted, calls follow the shape of the full dose curve.

Assays:
[1] = Nuclear factor erythroid 2-related factor 2/antioxidant responsive element (Nrf2/ARE) small molecule agonists: qHTS cell viability counter screen in human keratinocytes (AID 1919968; active = well fitted curve in the direction sought with a large enough effect in the repeat runs; an effect the other way counts as inactive or inconclusive; also: nearly all actives have a fitted effect of over 55% in size)
Outline: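 CellTiter-Fluor fluorescence, read 1 h after reagent, gave viability in the same wells as the ARE-luciferase assay. KeratinoSens cells (1,500/well) had 23 h compound exposure at 37 C/5% CO2 following 5 h plating.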

[2] = Nuclear factor erythroid 2-related factor 2/antioxidant responsive element (Nrf2/ARE) small molecule agonists: luciferase reporter gene qHTS assay in human keratinocytes (AID 1919969); also: nearly all actives have a fitted effect of over 35% in size; also: potency is read from the fitted curve at half-maximal effect
[3] = molecular target: Gonadotropin-releasing hormone receptor (Homo sapiens) (UniProt P30968); test: Human gonadotropin-releasing hormone receptor (GnRHR) small molecule agonists, calcium flux assay in GnRHR-HEK293 cells (AID 1920063); also: nearly all actives have a fitted effect of over 35% in size
Chain of Gonadotropin-releasing hormone receptor (Homo sapiens) (P30968 whole entry, looked up): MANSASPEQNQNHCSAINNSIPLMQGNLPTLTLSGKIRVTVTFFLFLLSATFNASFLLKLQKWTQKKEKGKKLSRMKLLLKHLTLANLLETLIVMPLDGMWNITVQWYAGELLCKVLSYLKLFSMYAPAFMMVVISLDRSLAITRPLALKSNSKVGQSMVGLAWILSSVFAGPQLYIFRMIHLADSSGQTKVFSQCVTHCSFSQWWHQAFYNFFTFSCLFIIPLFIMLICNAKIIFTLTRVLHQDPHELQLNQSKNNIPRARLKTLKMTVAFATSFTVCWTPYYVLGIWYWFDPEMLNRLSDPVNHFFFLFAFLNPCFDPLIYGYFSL
Outline: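 Agonist mode: compounds at 15 concentrations, in triplicate, went onto calcium dye-loaded GnRHR-HEK293 cells. Intracellular calcium was then followed as 480/540 nm fluorescence at 1 s intervals over 3 min.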

[4] = molecular target: KiSS-1 receptor (Homo sapiens) (UniProt Q969F8); test: Human kisspeptin (KISS1R) small molecule agonists, calcium flux assay in KISS1R-HEK293 cells (AID 1920064; active = well fitted curve in the direction sought with a large enough effect in the repeat runs; an effect the other way counts as inactive or inconclusive)
Chain of KiSS-1 receptor (Homo sapiens) (Q969F8 whole entry, looked up): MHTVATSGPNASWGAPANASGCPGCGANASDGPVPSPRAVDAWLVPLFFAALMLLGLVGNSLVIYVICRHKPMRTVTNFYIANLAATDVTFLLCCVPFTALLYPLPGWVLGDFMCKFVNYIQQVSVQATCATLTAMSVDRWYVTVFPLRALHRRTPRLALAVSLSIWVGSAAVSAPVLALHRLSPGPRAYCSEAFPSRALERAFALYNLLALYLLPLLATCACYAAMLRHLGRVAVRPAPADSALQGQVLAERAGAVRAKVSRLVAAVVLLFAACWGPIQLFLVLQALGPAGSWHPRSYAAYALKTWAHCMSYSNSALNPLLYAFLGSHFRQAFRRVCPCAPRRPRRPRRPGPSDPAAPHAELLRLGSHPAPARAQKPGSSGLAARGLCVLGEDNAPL
Outline: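 Agonist mode: intracellular calcium rise tracked at 1 s intervals over 3 min (480/540 nm) immediately after compound addition to dye-loaded KISS1R-HEK293 stable cells. Each compound tested at 15 concentrations in triplicate.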

[5] = G protein-coupled receptor (GPCR) small molecule agonists, calcium flux assay: HEK293 wild type cell line counter screen (AID 1920065)
Outline: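 Calcium flux counter screen: compound added in agonist mode at 15 concentrations in triplicate to dye-loaded parental HEK293 cells. Fluorescence (480/540) read kinetically for 3 min; ATP served as positive control.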

[6] = p53 small molecule agonists, cell-based qHTS assay with rat liver microsomes (AID 1963578)
Outline: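 Fluorescence from a beta-lactamase reporter under a p53 response element was measured after cells had been incubated 16 h at 37 C with test compound and rat liver microsomes plus NADPH (0.5 mg/mL final each).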

[7] = p53 small molecule agonists, cell-based qHTS assay with rat liver microsomes: qHTS cell viability counter screen (AID 1963580); also: nearly all actives have a fitted effect of over 45% in size
Outline: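 Rat liver microsome (0.5 mg/mL final) and NADPH (0.5 mg/mL final) co-incubation with compounds for 16 h at 37 C on HCT-116 p53RE-bla cells; cytotoxicity taken from intracellular ATP luminescence.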

[8] = molecular target: 5-hydroxytryptamine receptor 2A (Homo sapiens) (UniProt P28223); test: 5-hydroxytryptamine receptor 2A (HTR2A) small molecule antagonists, cell-based qHTS assay (AID 1963586); also: nearly all actives have a fitted effect of over 45% in size
Chain of 5-hydroxytryptamine receptor 2A (Homo sapiens) (P28223 whole entry, looked up): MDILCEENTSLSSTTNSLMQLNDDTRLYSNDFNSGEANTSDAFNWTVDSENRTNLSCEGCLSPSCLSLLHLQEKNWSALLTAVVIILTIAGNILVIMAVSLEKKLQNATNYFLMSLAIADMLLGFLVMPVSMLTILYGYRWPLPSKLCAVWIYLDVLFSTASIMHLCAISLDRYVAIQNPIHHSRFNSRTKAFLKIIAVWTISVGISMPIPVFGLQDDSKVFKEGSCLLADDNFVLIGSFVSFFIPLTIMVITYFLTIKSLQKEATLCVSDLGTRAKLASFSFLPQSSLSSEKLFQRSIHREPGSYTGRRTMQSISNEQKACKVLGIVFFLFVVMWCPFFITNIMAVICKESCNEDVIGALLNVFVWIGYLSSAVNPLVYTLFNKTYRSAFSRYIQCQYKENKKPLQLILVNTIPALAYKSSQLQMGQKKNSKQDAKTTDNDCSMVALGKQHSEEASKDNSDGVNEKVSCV
Outline: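 CHO cells stably expressing human HTR2A were plated for 18 h at 37 C, then loaded with calcium dye for 1 h. Compounds were preincubated 5 min at room temperature before DOI (4 nM solution) was added. Kinetic fluorescence was read for 3 min.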

[9] = molecular target: 5-hydroxytryptamine receptor 2A (Homo sapiens) (UniProt P28223); test: 5-hydroxytryptamine receptor 2A (HTR2A) small molecule agonists, cell-based qHTS assay (AID 1963587); also: nearly all actives have a fitted effect of over 30% in size
Outline: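 Kinetic calcium-flux fluorescence (2 min, 1 sec intervals) after compound addition in agonist mode. HTR2A-CHO cells were cultured 18 h, then dye-loaded 1 h at 37 C.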

[10] = molecular target: Muscarinic acetylcholine receptor M1 (Homo sapiens) (UniProt P11229); test: Cholinergic receptor muscarinic 1 (CHRM1) small molecule agonists, cell-based qHTS assay (AID 1963589); also: nearly all actives have a fitted effect of over 35% in size
Chain of Muscarinic acetylcholine receptor M1 (Homo sapiens) (P11229 whole entry, looked up): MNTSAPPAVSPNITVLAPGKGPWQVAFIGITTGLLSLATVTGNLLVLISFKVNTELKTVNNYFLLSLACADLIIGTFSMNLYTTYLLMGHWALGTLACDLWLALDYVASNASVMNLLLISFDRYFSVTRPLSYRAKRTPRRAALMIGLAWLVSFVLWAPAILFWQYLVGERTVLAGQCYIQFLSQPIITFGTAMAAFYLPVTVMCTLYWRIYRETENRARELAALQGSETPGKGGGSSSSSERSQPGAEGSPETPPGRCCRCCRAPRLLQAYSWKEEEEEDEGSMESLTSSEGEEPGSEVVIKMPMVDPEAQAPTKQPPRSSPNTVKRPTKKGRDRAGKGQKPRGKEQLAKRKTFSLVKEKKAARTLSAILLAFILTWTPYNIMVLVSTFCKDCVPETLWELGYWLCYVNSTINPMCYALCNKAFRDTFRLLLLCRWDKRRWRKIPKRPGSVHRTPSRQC
Outline: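 Agonist-mode calcium-flux screen: compounds at 15 concentrations, three independent runs, were pin-transferred onto dye-loaded human CHRM1-CHO cells. Fluorescence was then recorded kinetically every second over minutes.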

[11] = cAMP Responsive Elements (CRE) small molecule agonists, cell-based qHTS assay (AID 1963590)
Outline: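 Agonist mode: compound added to CRE-bla HEK 293T cells (2,000/well, 18 h after plating) for 3 h at 37 C/5% CO2. Reporter activity detected via FRET beta-lactamase substrate, 2 h room-temperature loading.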

[12] = cAMP Responsive Elements (CRE) small molecule antagonists, cell-based qHTS assay (AID 1963591; active = well fitted inhibition curve with a large enough effect in the signal ratio in the repeat runs, not every such curve was filed as active; the % refers to the signal ratio)
Outline: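 Antagonist mode: compounds are added alongside the adenylyl cyclase activator NKH477 (0.25 uM final) to CRE-bla HEK293T cells for 3 h. LiveBLAzer FRET substrate, 2 h at room temperature, reports bla expression.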

[13] = molecular target: Beta-2 adrenergic receptor (Homo sapiens) (UniProt P07550); test: Adrenergic beta2 receptor (ADRB2) small molecule antagonists, cell-based qHTS assay (AID 1963592); also: series mostly up to about 92 µM; nearly all actives have a fitted effect of over 50% in size
Chain of Beta-2 adrenergic receptor (Homo sapiens) (P07550 whole entry, looked up): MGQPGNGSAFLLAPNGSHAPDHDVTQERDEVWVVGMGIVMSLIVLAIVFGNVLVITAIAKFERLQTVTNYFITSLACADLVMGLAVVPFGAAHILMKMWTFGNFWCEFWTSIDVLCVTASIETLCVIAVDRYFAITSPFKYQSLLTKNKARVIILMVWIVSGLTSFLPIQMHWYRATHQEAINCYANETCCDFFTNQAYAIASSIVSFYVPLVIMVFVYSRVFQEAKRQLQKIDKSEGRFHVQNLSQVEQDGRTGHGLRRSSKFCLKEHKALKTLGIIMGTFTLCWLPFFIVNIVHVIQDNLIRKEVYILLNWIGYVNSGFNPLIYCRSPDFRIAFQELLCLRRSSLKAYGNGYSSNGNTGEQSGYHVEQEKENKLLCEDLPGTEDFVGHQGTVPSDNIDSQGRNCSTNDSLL
Outline: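 Assay format: CHO-ADRB2 cells, 18-20hr seeding at 37C/5% CO2, then compound plus 1nM isoproterenol agonist mix for 0.5hr RT. Homogeneous time-resolved fluorescence cAMP detection after 1hr, expressed as 665/615 nm ratio.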

[14] = molecular target: D(2) dopamine receptor (Homo sapiens) (UniProt P14416); test: Dopamine D2 receptor (DRD2) small molecule agonists, cell-based qHTS assay (AID 1963594); also: nearly all actives have a fitted effect of over 35% in size
Chain of D(2) dopamine receptor (Homo sapiens) (P14416 whole entry, looked up): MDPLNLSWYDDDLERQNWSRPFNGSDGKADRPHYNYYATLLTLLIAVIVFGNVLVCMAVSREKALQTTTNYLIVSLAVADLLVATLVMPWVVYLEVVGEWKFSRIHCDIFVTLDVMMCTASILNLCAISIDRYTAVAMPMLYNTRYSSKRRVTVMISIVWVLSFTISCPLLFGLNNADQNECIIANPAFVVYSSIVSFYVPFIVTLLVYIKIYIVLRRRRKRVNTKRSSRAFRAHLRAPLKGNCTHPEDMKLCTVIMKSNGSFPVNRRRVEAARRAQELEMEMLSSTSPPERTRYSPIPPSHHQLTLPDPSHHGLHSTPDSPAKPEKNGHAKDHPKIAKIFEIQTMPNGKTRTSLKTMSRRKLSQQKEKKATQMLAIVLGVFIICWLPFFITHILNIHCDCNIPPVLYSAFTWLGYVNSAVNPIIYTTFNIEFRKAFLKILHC
Outline: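 cAMP accumulation in DRD2-HEK293 cells measured by HTRF after 1 h detection; compounds added 10 min before NKH477 (200nM […]) forskolin-analogue stimulation, 30 min at room temperature, with Ro20-1724 present at 0.1 mM final.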

[15] = molecular target: D(2) dopamine receptor (Homo sapiens) (UniProt P14416); test: Dopamine D2 receptor (DRD2) small molecule antagonists, cell-based qHTS assay (AID 1963595; active = well fitted inhibition curve with a large enough effect in the signal ratio in the repeat runs, with a control signal flat; the % refers to the signal ratio)
Outline: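 HTRF cAMP read-out at 665 and 620 nm emission (340 nm excitation). Antagonist mode: compounds were tested against 12 nM quinpirole in DRD2-HEK293 cells, with 200 nM NKH477 raising cAMP and 0.1 mM Ro20-1724 blocking its breakdown.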

[16] = p53 small molecule agonists, cell-based qHTS assay with human liver microsomes: qHTS cell viability counter screen (AID 1963579); also: nearly all actives have a fitted effect of over 45% in size
Outline: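 Seed p53RE-bla cells at 4,000 per well; incubate 5 h at 37 C; add compound, human liver microsomes and NADPH; incubate 16 h at 37 C; add CellTiter-Glo; after 30 min at room temperature, read luminescence.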

[17] = p53 small molecule agonists, cell-based qHTS assay: qHTS cell viability counter screen (AID 1963581); also: nearly all actives have a fitted effect of over 45% in size
Outline: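 Counter screen read by CellTiter-Glo luminescence (ATP content, 30 min at room temperature), run in the same wells as the beta-lactamase reporter read. HCT-116 p53RE-bla cells saw compounds for 16 h at 37 C.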

[18] = p53 small molecule agonists, cell-based qHTS assay (AID 1963582; active = well fitted activation curve with a large enough effect in the signal ratio in the repeat runs, not every such curve was filed as active; the % refers to the signal ratio)
Outline: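 Read-out is beta-lactamase FRET fluorescence after 2 h at room temperature with LiveBLAzer B/G substrate. p53 response element-bla cells were treated 16 h at 37 C with compounds in DMSO, added 5 h after seeding.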

[19] = molecular target: Muscarinic acetylcholine receptor M1 (Homo sapiens) (UniProt P11229); test: Cholinergic receptor muscarinic 1 (CHRM1) small molecule antagonists, cell-based qHTS assay (AID 1963588); also: nearly all actives have a fitted effect of over 40% in size
Outline: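 Compounds were tested at 15 concentrations in three independent runs. Dye-loaded CHRM1-CHO cells were exposed 5 min at room temperature before stimulation by acetylcholine added at 50nM. Intracellular calcium was read kinetically on FDSS for 3 min.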

[20] = molecular target: Beta-2 adrenergic receptor (Homo sapiens) (UniProt P07550); test: Adrenergic beta2 receptor (ADRB2) small molecule agonists, cell-based qHTS assay (AID 1963593);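 also: CHO cells stably overexpressing human ADRB2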
Outline: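 CHO cells stably over-expressing ADRB2 were plated overnight at 37C, then dosed with compounds plus a stimulation mix containing 100uM IBMX and 25uM Ro-20-1724 for 0.5hr at room temperature. cAMP was measured by HTRF competition, 1hr.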

Compound | Potency [1] | Potency [2] | Potency [3] | Potency [4] | Potency [5] | Potency [6] | Potency [7] | Potency [8] | Potency [9] | Potency [10] | Potency [11] | Potency [12] | Potency [13] | Potency [14] | Potency [15] | Potency [16] | Potency [17] | Potency [18] | Potency [19] | Potency [20]
CC(C)OC(=O)CCC(=O)OC(C)C | inactive | inactive | inactive | inactive | inactive | inactive | inactive | inactive | inactive | inactive | inactive | inactive | inactive | inactive | inactive |  |  |  |  | 
O=C=Nc1ccc(Cl)c(Cl)c1 | inactive | inactive | inactive | inactive | inactive |  | inactive | inactive | inactive | inactive |  | inactive | inactive | inactive | inactive | inactive | inactive | inactive | inactive | 
CCCCC/C=C\C/C=C\CCCCCCCC(=O)NC(C)c1ccccc1 (centres undefined) | inactive | inactive | inactive | inactive | inactive | inactive | inactive | inactive |  | inactive |  |  | inactive | inactive | inactive |  | inactive |  | inactive | inactive
COP(=O)(O)OP(=O)(O)OC | inactive | 24.3 µM (active) | inactive | inactive | inactive |  | inactive | inactive | inactive | inactive | inactive | inactive | inactive |  |  | inactive | inactive |  | inactive | 
C=C1c2cccc(O)c2C(O)=C2C(=O)[C@]3(O)C(O)=C(C(N)=O)C(=O)[C@@H](N(C)C)[C@@H]3[C@@H](O)[C@H]12 | inactive | inactive | inactive | inactive | inactive |  | inactive | inactive | inactive | inactive | inactive | inactive | inactive | inactive | inactive | inactive | inactive | inactive | inactive | 
CCN(C)C(=O)Oc1cccc([C@H](C)N(C)C)c1 | inactive | inactive | inactive | inactive | inactive |  | inactive | inactive |  | inactive | inactive | inactive |  | inactive | inactive | inactive | inactive | inactive | inactive | 
CCCCCOC(=O)Nc1nc(=O)n([C@@H]2O[C@H](C)[C@@H](O)[C@H]2O)cc1F | inactive | inactive | inactive | inactive | inactive | inactive | inactive | inactive | inactive |  | inactive | inactive | inactive | inactive |  |  | inactive |  | inactive | inactive
CN1CC(=O)N2[C@H](c3ccc4c(c3)OCO4)c3[nH]c4ccccc4c3C[C@@H]2C1=O | inactive | inactive | inactive | inactive | inactive |  | inactive | inactive | inactive | inactive | inactive | inactive | inactive | inactive | inactive | inactive | inactive |  | inactive | inactive
OCCCS | inactive | inactive | inactive | inactive | inactive |  | inactive | inactive | inactive | inactive | inactive | inactive | inactive | inactive |  | inactive | inactive | inactive | inactive | 
CCS(=O)(=O)c1ccc(OC)c(C(=O)OC)c1 | inactive | inactive | inactive | inactive | inactive | inactive | inactive | inactive | inactive | inactive | inactive | inactive | inactive | inactive | inactive |  | inactive | inactive | inactive | inactive
N#CCCOCCOCCC#N | inactive | inactive | inactive | inactive | inactive |  | inactive | inactive | inactive | inactive | inactive | inactive | inactive | inactive |  | inactive | inactive |  | inactive | inactive
CCCCCCCC/C=C\CCCCCCCC(=O)OC(CO)CO | inactive | 34.4 µM (active) | inactive | inactive | inactive |  | inactive | inactive | inactive | inactive | inactive | inactive | inactive | inactive |  | inactive | inactive |  | inactive | inactive
CCN(CCCc1ccccc1)CCCc1ccccc1 | inactive | inactive | inactive | inactive | inactive | inactive | inactive |  | inactive | inactive |  |  | inactive |  |  |  |  | inactive |  | 
C[C@@H]1C[C@H]2[C@@H]3C[C@H](F)C4=CC(=O)C(Cl)=C[C@]4(C)[C@@]3(F)[C@@H](O)C[C@]2(C)[C@@]1(O)C(=O)CO | inactive | inactive | inactive | inactive | inactive | inactive | inactive | inactive | inactive | inactive | inactive | inactive | inactive | inactive | inactive |  | inactive | inactive | inactive | 
CCc1ncc(C)[nH]1 | inactive | inactive | inactive | inactive | inactive | inactive |  |  | inactive | inactive | inactive |  | inactive | inactive | inactive | inactive | inactive | inactive | inactive | inactive
COC(=O)c1ccccc1OC | inactive | inactive | inactive | inactive | inactive |  | inactive | inactive | inactive | inactive | inactive | inactive | inactive | inactive | inactive | inactive | inactive |  | inactive | inactive
